Experimental data taken from PubChem BioAssay (NCATS).
Results filed as inconclusive are left out. Active and inactive are the calls of the source. The call rests on the fitted dose curve; in most records, active means well fitted cell-killing curve with a large enough effect; inconclusive means small, poorly fitted or top-dose-only effect, or effect the other way; inactive means flat fitted curve, though single readings scatter. Where a SMILES comes first, the peptide text is derived from it.

Experiments:
Test in all cases: Primary qHTS to identify gynecologic anti-cancer compounds using libraries of approved drugs and bioactive compounds (AID 1345084); further: nearly all actives have a fitted effect of over 55% in size
[1] = tested on: CAOV3; conditions: Gynecologic cancer cell panel viability, ATPlite luminescence, 48 h; series mostly up to 57.5 µM
Outline: (§1)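 Luminescence from the ATPlite ATP-monitoring reagent indicates viable cell number; lower signal means cytotoxicity. Cells received compound 16 h after seeding and were exposed for 48 h across five concentrations.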

[2] = tested on: CASKI; conditions: Gynecologic cancer cell panel viability, ATPlite luminescence, 48 h; series mostly up to 57.5 µM
Outline: as §1

[3] = tested on: Es-2; conditions: Gynecologic cancer cell panel viability, ATPlite luminescence, 48 h; series mostly up to 57.5 µM
Outline: as §1

[4] = tested on: HeLa; conditions: Gynecologic cancer cell panel viability, ATPlite luminescence, 48 h; series mostly up to 57.5 µM
Outline: as §1

[5] = tested on: Hek293T; conditions: Gynecologic cancer cell panel viability, ATPlite luminescence, 48 h, control line for the selectivity index; series mostly up to 57.5 µM
Outline: as §1

[6] = tested on: JEG-3; conditions: Gynecologic cancer cell panel viability, ATPlite luminescence, 48 h; series mostly up to 57.5 µM
Outline: as §1

[7] = tested on: OV90; conditions: Gynecologic cancer cell panel viability, ATPlite luminescence, 48 h; series mostly up to 57.5 µM
Outline: as §1

[8] = tested on: PA-1; conditions: Gynecologic cancer cell panel viability, ATPlite luminescence, 48 h; series mostly up to 57.5 µM
Outline: as §1

[9] = tested on: Tov-21-G; conditions: Gynecologic cancer cell panel viability, ATPlite luminescence, 48 h; series mostly up to 57.5 µM
Outline: as §1

[10] = tested on: Tov112D; conditions: Gynecologic cancer cell panel viability, ATPlite luminescence, 48 h; series mostly up to 57.5 µM
Outline: as §1

[11] = tested on: SKOV3; conditions: Gynecologic cancer cell panel viability, ATPlite luminescence, 48 h; series mostly up to 57.5 µM
Outline: as §1
On the % scale 0 is the no-effect control and ±100 the full control effect.

C[C@@H](Nc1cc(NS(=O)(=O)N2CCC2)nc(SCc2cccc(F)c2F)n1)[C@@H](O)CO
inactive: Potency [1] | Potency [2] | Potency [3] | Potency [4] | Potency [5] | Potency [6] | Potency [7] | Potency [8] | Potency [9] | Potency [10]

C[C@@H](O)[C@H](N)C(=O)N1CCC[C@H]1C(=O)N1CCC[C@H]1C(=O)N[C@H](C(N)=O)[C@@H](C)O (H-TPPT-NH2)
inactive: activity change, negative = cytotoxicity [1] 3.79% [at 11.6 µM] | activity change, negative = cytotoxicity [2] 7.08% [at 11.6 µM] | activity change, negative = cytotoxicity [3] -3.74% [at 11.6 µM] | activity change, negative = cytotoxicity [4] 8.64% [at 11.6 µM] | activity change, negative = cytotoxicity [5] 17.1% [at 11.6 µM] | activity change, negative = cytotoxicity [6] -0.985% [at 11.6 µM] | activity change, negative = cytotoxicity [7] -0.207% [at 11.6 µM] | activity change, negative = cytotoxicity [8] -4.12% [at 11.6 µM] | activity change, negative = cytotoxicity [9] 0.205% [at 11.6 µM] | activity change, negative = cytotoxicity [10] 6.35% [at 11.6 µM]

CC1(C)C[C@H]2C3=CCC4[C@@]5(C)CC[C@H](O[C@H]6O[C@H](C(=O)O)[C@@H](O)[C@H](O)[C@H]6O[C@H]6O[C@H](CO)[C@@H](O)[C@H](O)[C@H]6O[C@@H]6O[C@H](CO)[C@@H](O)[C@H](O)[C@H]6O)[C@](C)(CO)C5CC[C@@]4(C)[C@]3(C)CC[C@@]2(C)[C@H](O[C@@H]2OC[C@H](O)[C@H](OC3O[C@H](CO)[C@@H](O)[C@H](O)[C@H]3O)[C@H]2O)[C@@H]1O (stereo not given in full)
inactive: activity change, negative = cytotoxicity [1] 18.6% [at 6.55 µM] | activity change, negative = cytotoxicity [2] -2.3% [at 6.55 µM] | activity change, negative = cytotoxicity [3] 0.0485% [at 6.55 µM] | activity change, negative = cytotoxicity [4] 2.32% [at 6.55 µM] | activity change, negative = cytotoxicity [5] -1.35% [at 6.55 µM] | activity change, negative = cytotoxicity [6] 2.5% [at 6.55 µM] | activity change, negative = cytotoxicity [7] -1.3% [at 6.55 µM] | activity change, negative = cytotoxicity [11] -2.8% [at 6.55 µM] | activity change, negative = cytotoxicity [9] 3.65% [at 6.55 µM] | activity change, negative = cytotoxicity [10] -3.08% [at 6.55 µM]

C[C@@H]1O[C@@H](OC[C@H]2O[C@@H](OCCc3ccccc3)[C@H](O)[C@@H](O)[C@@H]2O)[C@H](O)[C@H](O)[C@H]1O
inactive: Potency [1] | Potency [2] | Potency [3] | Potency [4] | Potency [5] | Potency [6] | Potency [7] | Potency [11] | Potency [9] | Potency [10]

Cc1coc2c1CC1OC1(C)CCC1OC1(C)C2 (stereo not given)
inactive: Potency [1] | Potency [2] | Potency [3] | Potency [4] | Potency [5] | Potency [6] | Potency [7] | Potency [8] | Potency [9] | Potency [10]

O=C(O)Cc1nn(Cc2nc3cc(C(F)(F)F)ccc3s2)c(=O)c2nccnc12
inactive: Potency [1] | Potency [2] | Potency [3] | Potency [4] | Potency [5] | Potency [6] | Potency [7] | Potency [8] | Potency [9] | Potency [10]

CNc1nc(Nc2cnn([C@H]3CCN(C4COC4)C[C@@H]3F)c2Cl)ncc1C(F)(F)F
inactive: Potency [1] | Potency [2] | Potency [3] | Potency [4] | Potency [5] | Potency [6] | Potency [7] | Potency [11] | Potency [9] | Potency [10]

CC1(C)CC(=O)N(CCCCN2CCN(c3ncccn3)CC2)C(=O)C1
inactive: Potency [1] | Potency [2] | Potency [3] | Potency [4] | Potency [5] | Potency [6] | Potency [7] | Potency [11] | Potency [9] | Potency [10]

C=Cc1cc(O)cc2nc(-c3ccc(O)c(F)c3)oc12
inactive: Potency [1] | Potency [2] | Potency [3] | Potency [4] | Potency [5] | Potency [6] | Potency [8] | Potency [11] | Potency [9] | Potency [10]

CCn1c2ccccc2c2cc(CNC)ccc21
inactive: Potency [1] | Potency [2] | Potency [3] | Potency [4] | Potency [5] | Potency [6] | Potency [8] | Potency [11] | Potency [9] | Potency [10]

CC(C)=CCC/C(C)=C/CC/C(C)=C/CC[C@]1(C)CCc2cc(O)cc(C)c2O1
inactive: Potency [1] | Potency [2] | Potency [3] | Potency [4] | Potency [5] | Potency [6] | Potency [7] | Potency [8] | Potency [9] | Potency [10]

CC1CCC2(C(=O)OC3OC(CO)C(O)C(O)C3O)CCC3(C)C(=CCC4C5(C)CC(O)C(O)C(C)(C(=O)O)C5CCC43C)C2C1(C)O (stereo not given)
inactive: Potency [1] | Potency [2] | Potency [3] | Potency [4] | Potency [5] | Potency [6] | Potency [7] | Potency [11] | Potency [9] | Potency [10]

C[C@@H]1O[C@@H](O[C@@H]2[C@@H](O)[C@H](O[C@@H]3[C@@H](O)[C@@H](O)[C@H](O[C@H]4[C@H](OC(=O)[C@]56CCC(C)(C)C[C@H]5C5=CCC7[C@@]8(C)C[C@H](O)[C@H](O[C@@H]9O[C@@H](C)[C@H](O)[C@@H](O)[C@H]9O)[C@@](C)(CO)C8CC[C@@]7(C)[C@]5(C)C[C@H]6O)O[C@H](C)[C@H](O)[C@@H]4O)O[C@H]3C)OC[C@H]2O)[C@H](O)[C@H](O)[C@H]1O (stereo not given in full)
inactive: activity change, negative = cytotoxicity [1] 7.84% [at 6.55 µM] | activity change, negative = cytotoxicity [2] 0.934% [at 6.55 µM] | activity change, negative = cytotoxicity [3] -4.41% [at 6.55 µM] | activity change, negative = cytotoxicity [4] 3.33% [at 6.55 µM] | activity change, negative = cytotoxicity [5] 5.23% [at 6.55 µM] | activity change, negative = cytotoxicity [6] 1.34% [at 6.55 µM] | activity change, negative = cytotoxicity [7] 4.8% [at 6.55 µM] | activity change, negative = cytotoxicity [8] 7.81% [at 6.55 µM] | activity change, negative = cytotoxicity [9] -0.124% [at 6.55 µM] | activity change, negative = cytotoxicity [10] 9.68% [at 6.55 µM]
